Measurements: PubChem BioAssay (EPA / NIEHS)
Records with an inconclusive call do not appear. The source made the active and inactive calls. The calls were made as follows, unless noted: active = hit-call score of the fitted dose curve at least 0.9, where 1 is the maximum; inconclusive = response in the unintended direction; inactive = score below 0.9.

Assays:
[1] = ATG_TCF_b_cat_CIS: Attagene CIS-FACTORIAL HepG2 Assay for human T-Cell-Factor with beta-catenin (TCF/b-cat) (AID 2282965; active = hit-call score of the fitted dose curve at least 0.9, where 1 is the maximum; inactive = score below 0.9); settings: HepG2 TCF/beta-catenin cis-reporter transcription, actives raise or lower the signal
Method in brief: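 Endogenous transcription factor activity is captured through cis-promoter reporter constructs transiently introduced into human HepG2 liver cells. Induced reporter mRNA is measured after 24 h and fitted bidirectionally relative to DMSO.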

[2] = ATG_TAL_CIS: Attagene CIS-FACTORIAL HepG2 Assay for human TAL Basal Promoter (AID 2282966; active = hit-call score of the fitted dose curve at least 0.9, where 1 is the maximum; inactive = score below 0.9;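 also: background control endpoint measuring basal TAL promoter reporter mRNA not a specific factor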); settings: HepG2 Attagene cis-factorial TAL promoter reporter; actives raise or lower the signal
Method in brief: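 Steps: transfect HepG2 with multiple reporter transcription units; dose 24 h; isolate RNA, reverse-transcribe, PCR-amplify, label with 6-FAM, digest with HpaI; resolve by capillary electrophoresis. Bidirectional fitting against DMSO baseline.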

[3] = ATG_TGFb_CIS: Attagene CIS-FACTORIAL HepG2 Assay for human Transforming Growth Factor (TGF) (AID 2282967; active = hit-call score of the fitted dose curve at least 0.9, where 1 is the maximum; inactive = score below 0.9); settings: HepG2 Attagene CIS TGFb reporter, mRNA transcription; actives raise or lower the signal
Method in brief: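 Liver HepG2 line, cis-factorial reporter panel, 24 h dosing. Quantitation: RT-PCR products labeled with 6-FAM, cut with HpaI, resolved by capillary electrophoresis; DMSO-referenced bidirectional analysis.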

[4] = ATG_VDRE_CIS: Attagene CIS-FACTORIAL HepG2 Assay for human Vitamin D Receptor Element (VDRE) (AID 2282968; active = hit-call score of the fitted dose curve at least 0.9, where 1 is the maximum; inactive = score below 0.9); settings: HepG2 VDRE cis-reporter transcription, actives raise or lower the signal
Method in brief: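 In transiently transfected HepG2 liver cells, gain or loss of reporter mRNA after 24 h exposure is scored relative to DMSO, using fluorescence detection by capillary electrophoresis of RT-PCR products.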

[5] = target: Estrogen receptor (Homo sapiens) (UniProt P03372); test: ATG_ERa_TRANS: Attagene TRANS-FACTORIAL HepG2 Assay for human Estrogen Receptor alpha (ERa) (AID 2282970); settings: HepG2 Attagene TRANS ERa GAL4 reporter, mRNA
Estrogen receptor (Homo sapiens), sequence (P03372 whole entry, looked up, the tested form may be a part): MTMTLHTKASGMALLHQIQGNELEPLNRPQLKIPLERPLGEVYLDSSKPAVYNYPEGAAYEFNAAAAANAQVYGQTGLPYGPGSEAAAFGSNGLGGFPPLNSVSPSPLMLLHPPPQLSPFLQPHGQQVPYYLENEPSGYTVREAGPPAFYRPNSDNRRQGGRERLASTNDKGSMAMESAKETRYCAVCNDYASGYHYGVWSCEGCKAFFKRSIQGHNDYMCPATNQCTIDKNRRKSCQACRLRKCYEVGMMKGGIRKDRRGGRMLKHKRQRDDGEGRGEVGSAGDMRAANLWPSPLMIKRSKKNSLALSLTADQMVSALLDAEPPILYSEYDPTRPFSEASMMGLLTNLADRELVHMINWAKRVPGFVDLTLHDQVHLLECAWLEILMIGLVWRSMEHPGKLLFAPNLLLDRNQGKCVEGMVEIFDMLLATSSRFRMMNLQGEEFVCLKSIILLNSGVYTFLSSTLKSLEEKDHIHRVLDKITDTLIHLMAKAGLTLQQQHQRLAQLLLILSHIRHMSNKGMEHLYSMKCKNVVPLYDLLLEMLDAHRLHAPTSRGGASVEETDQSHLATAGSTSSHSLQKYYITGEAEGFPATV
Method in brief: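 Multiplexed cell-based reporter format in HepG2: chimeric ERa-Gal4 protein drives GAL4-UAS reporter transcription. Fluorescent reporter mRNA quantified by capillary electrophoresis 24 hours after dosing; endpoint fitted as signal gain against DMSO.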

[6] = target: X-box-binding protein 1 (Homo sapiens) (UniProt P17861); test: ATG_Xbp1_CIS: Attagene CIS-FACTORIAL HepG2 Assay for human X-box Binding Protein 1 (XBP1) (AID 2282972; active = hit-call score of the fitted dose curve at least 0.9, where 1 is the maximum; inactive = score below 0.9); settings: HepG2 XBP1 cis-element reporter, Attagene multiplex; actives raise or lower the signal
X-box-binding protein 1 (Homo sapiens), sequence (P17861 whole entry, looked up): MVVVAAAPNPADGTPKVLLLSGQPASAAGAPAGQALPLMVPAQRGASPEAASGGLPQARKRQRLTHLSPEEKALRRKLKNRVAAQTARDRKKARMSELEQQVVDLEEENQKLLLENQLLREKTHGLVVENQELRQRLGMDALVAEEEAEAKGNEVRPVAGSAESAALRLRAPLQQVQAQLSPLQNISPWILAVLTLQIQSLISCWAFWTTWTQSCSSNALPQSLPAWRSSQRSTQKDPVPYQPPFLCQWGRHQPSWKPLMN
Method in brief: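 After a 24-hour chemical exposure of HepG2 cells carrying cis-regulated reporters, reporter mRNA levels are assessed. Quantification uses RT-PCR, 6-FAM labelling and capillary electrophoresis. Gain- or loss-of-signal is fitted against DMSO.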

[7] = ATG_M_19_TRANS: Attagene TRANS-FACTORIAL HepG2 Assay for M19 Transcription Factor (Internal Marker) (AID 2282974); settings: HepG2 Attagene TRANS-FACTORIAL M19 internal marker reporter
Method in brief: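 Background-control readout: after 24 h chemical exposure of transfected HepG2 carrying GAL4-driven reporter units, RNA was reverse-transcribed, amplified, fluorescently labeled and sized by capillary electrophoresis; gain-of-signal fit against DMSO.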

[8] = ATG_Hpa5_TRANS: Attagene TRANS-FACTORIAL HepG2 Assay for human GAL4-Hpa5 Hepatocyte Transcription Factor Basal Promoter (AID 2282975); settings: HepG2 Attagene GAL4-Hpa5 transcription reporter;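 also: hits are increases in reporter mRNA over DMSO baseline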
Method in brief: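 Basal-promoter GAL4 background control within the HepG2 trans-factorial panel of transiently transfected reporter units. Reporter mRNA is measured 24 h after dosing by RT-PCR and capillary electrophoresis, fitted for gain of signal versus DMSO.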

[9] = ATG_GAL4_TRANS: Attagene TRANS-FACTORIAL HepG2 Assay for GAL4 (Internal Marker) (AID 2282976); settings: HepG2 Attagene TRANS GAL4 internal marker reporter
Method in brief: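 Liver HepG2 line bearing multiplexed GAL4-UAS reporter constructs; 24 h chemical treatment. Transcripts were quantified as fluorescent fragments on capillary electrophoresis after RT-PCR and HpaI cut, with activity fitted upward from DMSO.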

[10] = target: Oxysterols receptor LXR-alpha (Homo sapiens) (UniProt Q13133); test: ATG_LXRa_TRANS: Attagene TRANS-FACTORIAL HepG2 Assay for human Liver X Receptor alpha (LXRa) (AID 2282980); settings: HepG2 Attagene TRANS reporter, LXRa transactivation
Oxysterols receptor LXR-alpha (Homo sapiens), sequence (Q13133 whole entry, looked up, the tested form may be a part): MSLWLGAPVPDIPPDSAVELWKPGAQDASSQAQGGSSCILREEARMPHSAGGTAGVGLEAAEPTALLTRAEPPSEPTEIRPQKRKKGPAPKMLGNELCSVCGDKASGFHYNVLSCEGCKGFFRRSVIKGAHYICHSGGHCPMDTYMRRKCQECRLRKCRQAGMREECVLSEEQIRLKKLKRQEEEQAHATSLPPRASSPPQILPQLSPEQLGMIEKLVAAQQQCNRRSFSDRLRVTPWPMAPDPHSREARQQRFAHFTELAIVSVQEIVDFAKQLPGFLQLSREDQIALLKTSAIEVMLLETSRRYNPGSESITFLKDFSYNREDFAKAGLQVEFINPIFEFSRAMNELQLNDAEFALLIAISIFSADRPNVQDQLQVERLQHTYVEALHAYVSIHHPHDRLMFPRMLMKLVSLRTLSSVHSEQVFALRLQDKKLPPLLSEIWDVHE
Method in brief: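 In this multiplexed TRANS system, compounds act on HepG2 cells carrying GAL4-UAS reporter units and a receptor-GAL4 fusion for 24 h. Induced reporter RNA is amplified, fluorescently labelled and sized by capillary electrophoresis, with DMSO as baseline.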

[11] = target: Oxysterols receptor LXR-beta (Homo sapiens) (UniProt P55055); test: ATG_LXRb_TRANS: Attagene TRANS-FACTORIAL HepG2 Assay for human Liver X Receptor beta (LXRb) (AID 2282981); settings: HepG2 Attagene TRANS GAL4-LXRb reporter, mRNA
Oxysterols receptor LXR-beta (Homo sapiens), sequence (P55055 whole entry, looked up, the tested form may be a part): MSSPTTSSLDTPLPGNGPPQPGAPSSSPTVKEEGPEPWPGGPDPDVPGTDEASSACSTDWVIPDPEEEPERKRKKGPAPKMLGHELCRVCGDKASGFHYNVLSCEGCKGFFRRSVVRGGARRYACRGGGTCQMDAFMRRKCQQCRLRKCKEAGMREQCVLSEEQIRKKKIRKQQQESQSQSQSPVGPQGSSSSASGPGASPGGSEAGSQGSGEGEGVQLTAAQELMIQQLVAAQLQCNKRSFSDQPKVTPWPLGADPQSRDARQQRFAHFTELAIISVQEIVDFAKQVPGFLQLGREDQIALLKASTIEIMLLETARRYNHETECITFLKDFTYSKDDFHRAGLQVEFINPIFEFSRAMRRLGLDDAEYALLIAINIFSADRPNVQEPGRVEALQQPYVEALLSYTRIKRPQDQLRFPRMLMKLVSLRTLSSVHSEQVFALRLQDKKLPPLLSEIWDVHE
Method in brief: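 Cells: HepG2, transiently transfected with GAL4-UAS reporter units plus LXRb-Gal4 fusion. Treatment: 24 h. Detection: reporter mRNA by RT-PCR, 6-FAM labelling, HpaI digestion, capillary electrophoresis.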

[12] = ATG_M_06_TRANS: Attagene TRANS-FACTORIAL HepG2 Assay for M06 Transcription Factor (Internal Marker) (AID 2282983); settings: HepG2 Attagene TRANS M06 internal marker reporter;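 also: reporter transcript level by RT-PCR then capillary electrophoresis fluorescence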
Method in brief: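 Internal-marker background readout from a multiplexed TRANS reporter system in HepG2; 24 h dosing; mRNA induction quantified by RT-PCR plus capillary electrophoresis fluorescence; DMSO as negative control and baseline.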

[13] = ATG_M_32_TRANS: Attagene TRANS-FACTORIAL HepG2 Assay for M32 Transcription Factor (Internal Marker) (AID 2282984); settings: HepG2 Attagene TRANS M32 internal marker reporter
Method in brief: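 Using transiently transfected HepG2 cells exposed to test chemicals for 24 h, reporter transcripts are converted to labelled cDNA fragments and quantified by capillary electrophoresis. DMSO defines the activity baseline.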

[14] = target: Nuclear respiratory factor 1 (Homo sapiens) (UniProt Q16656); test: ATG_NRF1_CIS: Attagene CIS-FACTORIAL HepG2 Assay for human Nuclear Respiratory Factor 1 (NRF1) Orphan Gene (AID 2282987; active = hit-call score of the fitted dose curve at least 0.9, where 1 is the maximum; inactive = score below 0.9); settings: HepG2 NRF1 cis-element reporter, Attagene multiplex; actives raise or lower the signal
Nuclear respiratory factor 1 (Homo sapiens), sequence (Q16656 whole entry, looked up): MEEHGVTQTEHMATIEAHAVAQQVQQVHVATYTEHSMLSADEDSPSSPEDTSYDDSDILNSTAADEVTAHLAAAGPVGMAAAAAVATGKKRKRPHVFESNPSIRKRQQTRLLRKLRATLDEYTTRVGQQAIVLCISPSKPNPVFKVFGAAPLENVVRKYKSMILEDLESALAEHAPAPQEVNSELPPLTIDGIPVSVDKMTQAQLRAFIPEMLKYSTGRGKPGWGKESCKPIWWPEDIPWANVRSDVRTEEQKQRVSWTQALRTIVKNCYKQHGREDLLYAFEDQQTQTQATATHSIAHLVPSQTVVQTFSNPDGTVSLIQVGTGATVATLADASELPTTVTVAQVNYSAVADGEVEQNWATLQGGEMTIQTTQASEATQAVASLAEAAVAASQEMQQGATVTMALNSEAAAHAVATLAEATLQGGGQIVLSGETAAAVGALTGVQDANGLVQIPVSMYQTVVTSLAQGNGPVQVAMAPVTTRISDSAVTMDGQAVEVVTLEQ
Method in brief: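 Endogenous NRF1-driven reporter transcription in transfected HepG2 cells after 24 h treatment. Readout: RT-PCR products, 6-FAM labelled and resolved by capillary electrophoresis; changes fitted both directions relative to DMSO.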

[15] = target: Bile acid receptor (Homo sapiens) (UniProt Q96RI1); test: ATG_FXR_TRANS: Attagene TRANS-FACTORIAL HepG2 Assay for Farnesoid X Receptor (FXR) (AID 2282979); settings: HepG2 Attagene TRANS FXR-GAL4 reporter transcription;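 also: hits raise reporter mRNA above DMSO so AC50 marks FXR activation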
Bile acid receptor (Homo sapiens), sequence (Q96RI1 whole entry, looked up, the tested form may be a part): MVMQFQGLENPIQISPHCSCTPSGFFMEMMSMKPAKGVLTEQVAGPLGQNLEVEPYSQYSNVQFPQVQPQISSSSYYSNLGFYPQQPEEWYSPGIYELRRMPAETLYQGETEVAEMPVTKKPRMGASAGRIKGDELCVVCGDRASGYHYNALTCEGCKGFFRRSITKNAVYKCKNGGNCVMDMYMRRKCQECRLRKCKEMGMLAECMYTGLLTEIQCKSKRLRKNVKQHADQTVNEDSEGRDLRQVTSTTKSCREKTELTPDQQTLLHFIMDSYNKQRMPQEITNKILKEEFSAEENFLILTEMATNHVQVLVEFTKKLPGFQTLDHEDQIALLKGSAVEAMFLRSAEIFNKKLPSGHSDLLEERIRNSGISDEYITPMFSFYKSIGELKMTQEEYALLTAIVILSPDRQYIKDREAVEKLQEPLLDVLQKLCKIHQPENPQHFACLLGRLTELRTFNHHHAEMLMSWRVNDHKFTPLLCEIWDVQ
Method in brief: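 After 24 h chemical treatment of transfected HepG2 cells, GAL4-UAS reporter transcripts driven by an exogenous FXR-GAL4 fusion were measured by RT-PCR and capillary electrophoresis. Increases over DMSO were fitted.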

[16] = target: Nuclear receptor subfamily 4 group A member 2 (Homo sapiens) (UniProt P43354); test: ATG_NURR1_TRANS: Attagene TRANS-FACTORIAL HepG2 Assay for human Nuclear Receptor Related Protein 1 (NURR1) (AID 2282985); settings: HepG2 Attagene TRANS reporter, mRNA readout
Nuclear receptor subfamily 4 group A member 2 (Homo sapiens), sequence (P43354 whole entry, looked up): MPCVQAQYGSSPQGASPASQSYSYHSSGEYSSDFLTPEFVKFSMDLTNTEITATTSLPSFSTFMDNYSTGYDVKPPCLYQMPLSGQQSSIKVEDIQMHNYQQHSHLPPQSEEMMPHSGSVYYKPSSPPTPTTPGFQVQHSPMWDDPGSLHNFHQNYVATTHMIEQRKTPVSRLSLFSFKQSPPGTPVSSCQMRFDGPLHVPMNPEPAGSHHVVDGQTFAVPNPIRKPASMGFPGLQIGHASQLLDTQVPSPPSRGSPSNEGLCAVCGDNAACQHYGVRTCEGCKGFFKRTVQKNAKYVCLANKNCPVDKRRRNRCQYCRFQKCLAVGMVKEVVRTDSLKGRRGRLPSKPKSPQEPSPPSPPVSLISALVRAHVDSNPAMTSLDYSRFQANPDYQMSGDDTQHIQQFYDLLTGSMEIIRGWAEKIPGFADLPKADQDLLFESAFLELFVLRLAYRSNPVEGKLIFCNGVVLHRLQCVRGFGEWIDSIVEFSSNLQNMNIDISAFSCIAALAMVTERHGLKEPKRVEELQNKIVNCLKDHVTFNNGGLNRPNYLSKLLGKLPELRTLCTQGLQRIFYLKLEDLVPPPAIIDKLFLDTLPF
Method in brief: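 Cells: HepG2, transiently transfected. Exposure: 24 h. Detection: fluorescence of labelled RT-PCR products separated by capillary electrophoresis; upward fit versus DMSO.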

[17] = target: Transcriptional activator Myb (Homo sapiens) (UniProt P10242); test: ATG_Myb_CIS: Attagene CIS-FACTORIAL HepG2 Assay for human Myeloblastosis (Myb) Proto-Oncogene Transcription Factor (AID 2282986; active = hit-call score of the fitted dose curve at least 0.9, where 1 is the maximum; inactive = score below 0.9); settings: HepG2 Attagene CIS-FACTORIAL Myb reporter transcription; actives raise or lower the signal
Transcriptional activator Myb (Homo sapiens), sequence (P10242 whole entry, looked up): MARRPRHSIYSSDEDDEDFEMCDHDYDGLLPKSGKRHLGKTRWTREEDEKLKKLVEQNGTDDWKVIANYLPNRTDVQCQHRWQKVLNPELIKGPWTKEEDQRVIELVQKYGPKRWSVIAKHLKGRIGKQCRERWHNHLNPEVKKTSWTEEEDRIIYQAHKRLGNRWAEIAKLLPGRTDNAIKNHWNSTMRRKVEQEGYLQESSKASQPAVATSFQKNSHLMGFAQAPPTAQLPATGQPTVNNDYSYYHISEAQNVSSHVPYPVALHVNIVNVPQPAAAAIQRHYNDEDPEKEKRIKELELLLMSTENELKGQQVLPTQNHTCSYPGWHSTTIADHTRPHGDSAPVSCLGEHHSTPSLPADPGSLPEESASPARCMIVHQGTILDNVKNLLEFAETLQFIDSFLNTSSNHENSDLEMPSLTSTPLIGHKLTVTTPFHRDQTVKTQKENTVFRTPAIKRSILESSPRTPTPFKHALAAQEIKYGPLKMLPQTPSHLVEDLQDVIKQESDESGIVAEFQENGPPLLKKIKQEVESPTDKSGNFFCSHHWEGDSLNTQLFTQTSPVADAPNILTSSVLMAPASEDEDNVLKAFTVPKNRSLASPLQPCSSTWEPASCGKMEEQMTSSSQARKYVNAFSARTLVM
Method in brief: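 Reporter mRNA is quantified by RT-PCR and capillary electrophoresis 24 h after dosing HepG2 cells transfected with cis-regulated reporter units, which track endogenous transcription factor activity. Gain and loss of signal are fitted versus DMSO baseline.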

[18] = target: Nuclear receptor subfamily 1 group I member 3 (Homo sapiens) (UniProt Q14994); test: ATG_CAR_TRANS: Attagene TRANS-FACTORIAL HepG2 Assay for human Constitutive Androstane Receptor (CAR) (AID 2282969); settings: HepG2 Attagene TRANS-FACTORIAL CAR reporter;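 also: activators raise reporter mRNA above DMSO so AC50 marks induction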
Nuclear receptor subfamily 1 group I member 3 (Homo sapiens), sequence (Q14994 whole entry, looked up, the tested form may be a part): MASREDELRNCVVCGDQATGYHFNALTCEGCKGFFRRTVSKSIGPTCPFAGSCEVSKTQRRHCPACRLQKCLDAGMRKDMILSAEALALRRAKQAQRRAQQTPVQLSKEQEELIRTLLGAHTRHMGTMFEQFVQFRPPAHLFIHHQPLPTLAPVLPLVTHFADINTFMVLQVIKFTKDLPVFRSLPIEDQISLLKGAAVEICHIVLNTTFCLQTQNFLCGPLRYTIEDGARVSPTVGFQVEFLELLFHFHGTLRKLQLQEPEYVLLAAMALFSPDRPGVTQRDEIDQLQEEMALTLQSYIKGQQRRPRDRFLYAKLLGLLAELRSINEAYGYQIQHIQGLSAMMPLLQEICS
Method in brief: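 Readout is reporter mRNA induction, quantified by fluorescent primer extension and capillary electrophoresis after RT-PCR. Cells were HepG2 transiently carrying chimeric NR-Gal4 constructs with GAL4-UAS reporters, treated for 24 h; activity scored upward from DMSO.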

[19] = target: Hepatocyte nuclear factor 4-alpha (Homo sapiens) (UniProt P41235); test: ATG_HNF4a_TRANS: Attagene TRANS-FACTORIAL HepG2 Assay for human Hepatocyte Nuclear Factor 4 alpha (HNF4a) (AID 2282982); settings: HepG2 HNF4a transactivation reporter, mRNA readout
Hepatocyte nuclear factor 4-alpha (Homo sapiens), sequence (P41235 whole entry, looked up): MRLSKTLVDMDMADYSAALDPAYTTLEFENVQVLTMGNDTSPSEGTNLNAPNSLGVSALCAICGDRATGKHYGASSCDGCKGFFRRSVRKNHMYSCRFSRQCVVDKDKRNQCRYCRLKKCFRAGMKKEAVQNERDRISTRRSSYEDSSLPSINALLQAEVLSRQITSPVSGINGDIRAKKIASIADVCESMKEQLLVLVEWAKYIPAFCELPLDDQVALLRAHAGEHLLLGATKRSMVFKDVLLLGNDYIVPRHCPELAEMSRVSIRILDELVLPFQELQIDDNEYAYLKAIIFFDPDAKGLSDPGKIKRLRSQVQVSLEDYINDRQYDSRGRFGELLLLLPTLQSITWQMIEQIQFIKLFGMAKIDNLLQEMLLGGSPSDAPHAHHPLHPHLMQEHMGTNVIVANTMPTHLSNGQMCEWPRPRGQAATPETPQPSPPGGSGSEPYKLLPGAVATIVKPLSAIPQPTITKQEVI
Method in brief: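 Transfected HepG2 reporter cells are dosed for 24 h; reporter RNA is reverse-transcribed, amplified, fluorescently labelled and HpaI-digested before CE sizing. Positive-direction fit against DMSO.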

Measured: AC50

COP(=S)(OC)SCn1nnc2ccccc2c1=O
active: [4] 10.3 µM | [5] 45.4 µM | [6] 18.7 µM
not listed: [15] | [16] | [17] | [18] | [19]
inactive: all other assays above

Cc1nc(N(C)C)nc(OC(=O)N(C)C)c1C
not listed: [9] | [10] | [11] | [12] | [13] | [18] | [19]
inactive: all other assays above

CCOC(=O)C(C)OC(=O)c1cc(Oc2ccc(C(F)(F)F)cc2Cl)ccc1[N+](=O)[O-] (stereo not given)
active: [5] 50 µM
not listed: [4] | [7] | [9] | [13] | [15] | [16] | [19]
inactive: all other assays above

CNC(=O)Oc1cccc2ccccc12
active: [5] 50 µM
not listed: [8] | [9] | [12] | [13] | [19]
inactive: all other assays above

Clc1nc(Cl)nc(Nc2ccccc2Cl)n1
inactive: [1] | [2] | [3] | [4] | [6] | [7] | [11] | [16] | [14]

CN/C(=N\[N+](=O)[O-])NCc1cnc(Cl)s1
not listed: [7] | [8] | [9] | [15] | [16] | [17] | [19]
inactive: all other assays above

C=C(C)CN(CC)c1c([N+](=O)[O-])cc(C(F)(F)F)cc1[N+](=O)[O-]
active: [4] 25.1 µM | [5] 30.7 µM
not listed: [10] | [11] | [13] | [15] | [19]
inactive: all other assays above

CCCN(CC)CC1COC2(CCC(C(C)(C)C)CC2)O1 (stereo not given)
active: [3] 19.9 µM | [4] 9.19 µM | [6] 25.3 µM
not listed: [9] | [12] | [15] | [16] | [17] | [19]
inactive: all other assays above

OC(c1ccc(Cl)cc1)(c1ccc(Cl)cc1)C(Cl)(Cl)Cl
inactive: [1] | [2] | [3] | [4] | [5] | [6] | [11] | [19] | [12] | [14]
